Screen size: about 5,500 compounds; about 2,000 (36%) were called active. Roughly 18% stayed inconclusive and do not appear here. Rule as the data show it: active = normalized growth mostly below about 0.91 (no sharp cut-off); inconclusive = no clear call, values can overlap the other calls; inactive = mostly above about 0.92. Some of the results follow.
Assay: chemical genetic growth profiling, strain panel (AID 1159580);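 also: tested at 20 µM; growth read once vehicle control cultures reached saturation at 30 °C; 1 = growth at the plate median or of vehicle wells; lower values mean less growth of the strain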
Conditions: growth OD

Measured: normalized growth

O=C(O)c1ccc(S(=O)(=O)N(Cl)Cl)cc1
inactive: S. cerevisiae deletion strains, locus YJR066W, strain TOR1, stronger effect = lower value 0.916 | S. cerevisiae deletion strains, locus YKL009W, strain mrt4, stronger effect = lower value 0.99 | S. cerevisiae deletion strains, locus YKL068W, stronger effect = lower value 1 | S. cerevisiae deletion strains, locus YKL085W, strain MDH1 (second series), stronger effect = lower value 1.01 | S. cerevisiae deletion strains, locus YKL085W, strain MDH1, stronger effect = lower value 1.01 | S. cerevisiae deletion strains, locus YKL160W, strain elf1, stronger effect = lower value 1.05 | S. cerevisiae deletion strains, locus YKL190W, strain CNB1, stronger effect = lower value 1 | S. cerevisiae deletion strains, locus YKR001C, strain vps1, stronger effect = lower value 1.02 | S. cerevisiae deletion strains, locus YKR026C, strain gcn3, stronger effect = lower value 0.977 | S. cerevisiae deletion strains, locus YKR091W, strain srl3, stronger effect = lower value 0.989 | S. cerevisiae deletion strains, locus YLL001W, strain dnm1, stronger effect = lower value 1.03 | S. cerevisiae deletion strains, locus YLL026W, stronger effect = lower value 0.976 | S. cerevisiae deletion strains, locus YLL041C, strain sdh2, stronger effect = lower value 0.989 | S. cerevisiae deletion strains, locus YLR027C, strain aat2, stronger effect = lower value 0.985 | S. cerevisiae deletion strains, locus YLR039C, strain RIC1, stronger effect = lower value 0.985 | S. cerevisiae deletion strains, locus YLR058C, strain SHM2, stronger effect = lower value 1.01 | S. cerevisiae deletion strains, locus YLR102C, strain apc9, stronger effect = lower value 1.02 | S. cerevisiae deletion strains, locus YLR113W, strain HOG1, stronger effect = lower value 0.961 | S. cerevisiae deletion strains, locus YLR221C, strain rsa3, stronger effect = lower value 1.02 | S. cerevisiae deletion strains, locus YLR258W, strain gsy2, stronger effect = lower value 0.994 | S. cerevisiae deletion strains, locus YLR262C, strain YPT6 (second series), stronger effect = lower value 1 | S. cerevisiae deletion strains, locus YLR262C, strain YPT6, stronger effect = lower value 0.995 | S. cerevisiae deletion strains, locus YLR268W, strain sec22, stronger effect = lower value 1 | S. cerevisiae deletion strains, locus YLR320W, strain mms22, stronger effect = lower value 1.05 | S. cerevisiae deletion strains, locus YLR330W, strain CHS5, stronger effect = lower value 0.999 | S. cerevisiae deletion strains, locus YLR342W, strain FKS1 (second series), stronger effect = lower value 0.993 | S. cerevisiae deletion strains, locus YLR342W, strain FKS1, stronger effect = lower value 0.983 | S. cerevisiae deletion strains, locus YLR357W, strain rsc2, stronger effect = lower value 1.01 | S. cerevisiae deletion strains, locus YLR370C, strain arc18, stronger effect = lower value 0.974 | S. cerevisiae deletion strains, locus YLR371W, strain rom2, stronger effect = lower value 1.01 | S. cerevisiae deletion strains, locus YLR384C, strain iki3, stronger effect = lower value 0.988 | S. cerevisiae deletion strains, locus YLR418C, strain cdc73, stronger effect = lower value 0.951 | S. cerevisiae deletion strains, locus YML016C, strain PPZ1, stronger effect = lower value 1.01 | S. cerevisiae deletion strains, locus YML032C, strain rad52, stronger effect = lower value 1.02 | S. cerevisiae deletion strains, locus YML120C, strain ndi1, stronger effect = lower value 1.03 | S. cerevisiae deletion strains, locus YML124C, strain tub3, stronger effect = lower value 1.03 | S. cerevisiae deletion strains, locus YMR058W, strain fet3, stronger effect = lower value 0.983 | S. cerevisiae deletion strains, locus YMR078C, strain ctf18, stronger effect = lower value 1.03 | S. cerevisiae deletion strains, locus YMR125W, strain sto1, stronger effect = lower value 1.02 | S. cerevisiae deletion strains, locus YMR129W, stronger effect = lower value 0.984 | S. cerevisiae deletion strains, locus YMR205C, strain PFK2, stronger effect = lower value 1.04 | S. cerevisiae deletion strains, locus YMR223W, strain ubp8, stronger effect = lower value 1.02 | S. cerevisiae deletion strains, locus YMR231W, strain pep5, stronger effect = lower value 0.978 | S. cerevisiae deletion strains, locus YMR307W, strain GAS1, stronger effect = lower value 0.964 | S. cerevisiae deletion strains, locus YNL067W, strain RPL9B, stronger effect = lower value 1 | S. cerevisiae deletion strains, locus YNL071W, strain lat1, stronger effect = lower value 0.998 | S. cerevisiae deletion strains, locus YNL128W, strain TEP1, stronger effect = lower value 1.02 | S. cerevisiae deletion strains, locus YNL183C, strain NPR1, stronger effect = lower value 0.926 | S. cerevisiae deletion strains, locus YNL209W, strain ssb2, stronger effect = lower value 0.983 | S. cerevisiae deletion strains, locus YNL233W, strain BNI4, stronger effect = lower value 0.997 | S. cerevisiae deletion strains, locus YNL248C, strain rpa49, stronger effect = lower value 1.06 | S. cerevisiae deletion strains, locus YNL250W, strain rad50, stronger effect = lower value 1.02 | S. cerevisiae deletion strains, locus YNL271C, strain bni1, stronger effect = lower value 1.03 | S. cerevisiae deletion strains, locus YNL298W, strain CLA4, stronger effect = lower value 1.05 | S. cerevisiae deletion strains, locus YNL307C, strain MCK1, stronger effect = lower value 1.01 | S. cerevisiae deletion strains, locus YNL322C, strain KRE1 (second series), stronger effect = lower value 0.992 | S. cerevisiae deletion strains, locus YNR049C, strain mso1, stronger effect = lower value 0.975 | S. cerevisiae deletion strains, locus YNR052C, strain pop2, stronger effect = lower value 1.01 | S. cerevisiae deletion strains, locus YOL006C, strain TOP1, stronger effect = lower value 1.01 | S. cerevisiae deletion strains, locus YOL012C, strain htz1 2.24 | S. cerevisiae deletion strains, locus YOL147C, strain pex11, stronger effect = lower value 1.02 | S. cerevisiae deletion strains, locus YOR001W, strain rrp6, stronger effect = lower value 0.944 | S. cerevisiae deletion strains, locus YOR061W, strain CKA2, stronger effect = lower value 1.01 | S. cerevisiae deletion strains, locus YOR069W, strain VPS5, stronger effect = lower value 0.998 | S. cerevisiae deletion strains, locus YOR070C, strain gyp1, stronger effect = lower value 0.967 | S. cerevisiae deletion strains, locus YOR080W, strain dia2, stronger effect = lower value 0.969 | S. cerevisiae deletion strains, locus YOR083W, strain WHI5, stronger effect = lower value 1.05 | S. cerevisiae deletion strains, locus YOR106W, strain vam3, stronger effect = lower value 1.06 | S. cerevisiae deletion strains, locus YOR136W, strain idh2, stronger effect = lower value 1.02 | S. cerevisiae deletion strains, locus YOR144C, strain elg1, stronger effect = lower value 1.02 | S. cerevisiae deletion strains, locus YOR184W, strain ser1, stronger effect = lower value 0.992 | S. cerevisiae deletion strains, locus YOR231W, strain MKK1, stronger effect = lower value 0.971 | S. cerevisiae deletion strains, locus YOR265W, strain rbl2, stronger effect = lower value 0.981 | S. cerevisiae deletion strains, locus YOR270C, strain vph1, stronger effect = lower value 1.01 | S. cerevisiae deletion strains, locus YOR290C, strain snf2, stronger effect = lower value 1 | S. cerevisiae deletion strains, locus YOR316C, strain cot1, stronger effect = lower value 1.02 | S. cerevisiae deletion strains, locus YPL051W, strain arl3, stronger effect = lower value 1.02 | S. cerevisiae deletion strains, locus YPL055C, strain LGE1, stronger effect = lower value 0.979 | S. cerevisiae deletion strains, locus YPL078C, strain atp4, stronger effect = lower value 1.05 | S. cerevisiae deletion strains, locus YPL106C, strain sse1, stronger effect = lower value 0.985 | S. cerevisiae deletion strains, locus YPL240C, strain hsp82, stronger effect = lower value 0.989 | S. cerevisiae deletion strains, locus YPL241C, strain CIN2, stronger effect = lower value 1 | S. cerevisiae deletion strains, locus YPL256C, strain CLN2, stronger effect = lower value 0.97 | S. cerevisiae deletion strains, locus YPR119W, strain clb2, stronger effect = lower value 1.02 | S. cerevisiae deletion strains, locus YPR141C, strain kar3, stronger effect = lower value 1.02 | S. cerevisiae deletion strains, locus YPR163C, strain tif3, stronger effect = lower value 1.04 | S. cerevisiae deletion strains, locus YPR167C, strain met16, stronger effect = lower value 1.02 | S. cerevisiae deletion strains, strain wtn01, stronger effect = lower value 1.01 | S. cerevisiae strains, strain wild type, stronger effect = lower value 1
